The text below walks through data of PubChem BioAssay (Tox21).

The structures appear in SMILES notation. Values joined by “and” are separate entries in the source; they are usually repeats but may differ in a detail not shown here. Equal entries are not always repeated. Inconclusive results are not listed. A call without a number means that no potency is given here. Some compounds were tested as several samples or in several runs, with calls that do not always agree. Active and inactive are the calls of the source. Calls follow the shape of the dose curve; as a rule, active = well fitted curve in the direction sought with a large enough effect in the repeat runs; inconclusive = weak or mixed curves; inactive = no such curve, though single readings can be large; an effect the other way counts as inactive or inconclusive.
Potency is read from the fitted curve at half-maximal effect.

One assay is described as follows: A CellTox Green Cytotoxicity Assay to monitor cytotoxicity in HEK293 cells - 8 hour (AID 1224884). Also: nearly all actives have a fitted effect of over 35% in size. As to conditions: CellTox Green fluorescence; series mostly up to 76.8 µM. An outline of the steps: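 Homogeneous no-lysis format: HEK293 cell suspension mixed with CellTox Green reagent, seeded, incubated 5 h at 37 C/5% CO2, then dosed by pintool with compound in DMSO.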
On to `O=C(O)CCl`, for which the Potency entry was “inactive”.
On the same count and under the same terms, under `C=CCOC(Cn1ccnc1)c1ccc(Cl)cc1Cl` (centres undefined) stands “inactive”.
For `CC(=O)O`, the Potency entry was “inactive”.
For the molecule `CCC[N+]1(C)CCCC1`, the Potency entry is “inactive”.
Regarding `CCCCCC[n+]1ccccc1`, the Potency result is “inactive”.
On to `CCCC[N+]1(C)CCCCC1`, for which the Potency result is “inactive and 55.7 µM (active)”.
As to `COCC(=O)N(c1c(C)cccc1C)C(C)C(=O)OC` (centres undefined), the Potency entry was “inactive”.
In the case of `Nc1ccccc1`, the Potency entry was “inactive”.
Turning to `O=S(=O)(O)O`, the Potency result is “inactive”.
As to `C1CCC(NC2CCCCC2)CC1`, the Potency result was “inactive”.
Regarding `CCCn1cc[n+](C)c1`, the Potency result was “inactive”.
The same measure, in the same setting: the value for `O=C(O)C(Cl)(Cl)Cl` was “inactive”.
Still for that read-out and setting: the value for `COP(=O)(OC)C(O)C(Cl)(Cl)Cl` (centres undefined) was “inactive”.
`CN(C)[C@@H]1C(=O)C(C(N)=O)=C(O)[C@@]2(O)C(=O)C3=C(O)c4c(O)cccc4[C@@](C)(O)[C@H]3[C@H](O)[C@@H]12`: the Potency entry was “inactive”.
As to `O=C(O)C(Cl)Cl`, the Potency entry is “inactive”.
On to `CCOP(=S)(OCC)Oc1ccc2c(C)c(Cl)c(=O)oc2c1`, for which the Potency result is “inactive”.
Consider `CC[n+]1ccccc1`, for which the Potency result was “inactive”.
Still for that read-out and setting: under `COP(=O)(OC)OC=C(Cl)Cl` stands “inactive”.
In the case of `CCCCn1cc[n+](C)c1C`, the Potency result was “inactive”.
On the same count and under the same terms, under `CC(=O)[O][Hg][c]1ccccc1` stands “inactive”.
On the same count and under the same terms, under `CCCCCCCCCCn1cc[n+](C)c1` stands “inactive”; under `O=C(O)COc1ccc(Cl)cc1Cl`, “inactive”; under `CC[N+](CC)(CC)CC`, “inactive”.
As to `CCCCn1cc[n+](C)c1`, the Potency result was “inactive”.
With `C[C@]12CCC(=O)C=C1CC[C@@H]1[C@@H]2CC[C@]2(C)C(=O)CC[C@@H]12`, the Potency result is “inactive”.
Take `Cc1cc(Cl)ccc1OCC(=O)O`: the Potency entry is “inactive”.
As for `O=c1[nH]c(=O)n(Cl)c(=O)n1Cl`, the Potency entry is “inactive”.
The same measure, in the same setting: under `CCn1cc[n+](C)c1C` stands “inactive”; under `O=P1(N(CCCl)CCCl)NCCCO1` (centres undefined), “inactive”; under `OCCOc1ccccc1`, “inactive”.
On the same count and under the same terms, the value for `CCNc1nc(Cl)nc(NCC)n1` was “inactive”.
As for `CC(Cl)(Cl)C(=O)O`, the Potency entry was “inactive”.

The next assay is described as follows: qHTS RealTime-Glo MT Cell Viability Assay in HepG2 cells - 16 hour (AID 1224885). Also: nearly all actives have a fitted effect of over 50% in size. The following applies: RealTime-Glo luminescence; series mostly up to 76.8 µM. An outline of the steps: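 Luminescence read-out: viable HepG2 cells reduce a prosubstrate to a NanoLuc substrate, giving a signal proportional to live cell number. Reads taken at 0, 8, 16, 24, 32 and 40 h of compound exposure at 37 C.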
Consider `O=C(O)CCl`, for which the Potency entry is “inactive”.
`C=CCOC(Cn1ccnc1)c1ccc(Cl)cc1Cl` (centres undefined): the Potency result was “inactive”.
Take `CC(=O)O`: the Potency result was “inactive”.
Turning to `CCC[N+]1(C)CCCC1`, the Potency result was “inactive”.
For `CCCCCC[n+]1ccccc1`, the Potency entry was “inactive”.
For the molecule `CCCC[N+]1(C)CCCCC1`, the Potency entry is “inactive”.
On the same count and under the same terms, the value for `COCC(=O)N(c1c(C)cccc1C)C(C)C(=O)OC` (centres undefined) was “inactive”; that for `Nc1ccccc1` was “inactive”; that for `O=S(=O)(O)O` was “inactive”.
With `C1CCC(NC2CCCCC2)CC1`, the Potency entry was “inactive”.
The same measure, in the same setting: under `CCCn1cc[n+](C)c1` stands “inactive”.
As to `O=C(O)C(Cl)(Cl)Cl`, the Potency result is “inactive”.
Still for that read-out and setting: the value for `COP(=O)(OC)C(O)C(Cl)(Cl)Cl` (centres undefined) was “inactive”.
With `CN(C)[C@@H]1C(=O)C(C(N)=O)=C(O)[C@@]2(O)C(=O)C3=C(O)c4c(O)cccc4[C@@](C)(O)[C@H]3[C@H](O)[C@@H]12`, the Potency result is “inactive”.
Consider `O=C(O)C(Cl)Cl`, for which the Potency result is “inactive”.
In the case of `CCOP(=S)(OCC)Oc1ccc2c(C)c(Cl)c(=O)oc2c1`, the Potency entry was “inactive”.
Consider `CC[n+]1ccccc1`, for which the Potency result was “inactive”.
With `COP(=O)(OC)OC=C(Cl)Cl`, the Potency result was “inactive”.
Turning to `CCCCn1cc[n+](C)c1C`, the Potency result is “inactive”.
With `CC(=O)[O][Hg][c]1ccccc1`, the Potency is 1.72 µM (active) and 1.74 µM (active) and 1.07 µM (active).
As to `CCCCCCCCCCn1cc[n+](C)c1`, the Potency result was “inactive”.
On the same count and under the same terms, the value for `O=C(O)COc1ccc(Cl)cc1Cl` was “inactive”; that for `CC[N+](CC)(CC)CC` was “inactive”.
For `CCCCn1cc[n+](C)c1`, the Potency entry is “inactive”.
Consider `C[C@]12CCC(=O)C=C1CC[C@@H]1[C@@H]2CC[C@]2(C)C(=O)CC[C@@H]12`, for which the Potency entry is “inactive”.
On to `Cc1cc(Cl)ccc1OCC(=O)O`, for which the Potency entry was “inactive”.
With `O=c1[nH]c(=O)n(Cl)c(=O)n1Cl`, the Potency entry is “inactive”.
On to `CCn1cc[n+](C)c1C`, for which the Potency result is “inactive”.
Same read-out and setting: under `O=P1(N(CCCl)CCCl)NCCCO1` (centres undefined) stands “inactive”; under `OCCOc1ccccc1`, “inactive”; under `CCNc1nc(Cl)nc(NCC)n1`, “inactive”.
For `CC(Cl)(Cl)C(=O)O`, the Potency entry is “inactive”.
